Wnt bcat act: Wnt/beta-catenin pathway activators, primary screen, cell-based, plate reader, single point. Wnt/beta-catenin reporter cell assay, activator. activation, % at 9.35 µM. 300,000 compounds, 1.2% hits. AID 743398, 2014; in the data active = activation above about 30%, passing the limit was not always enough; inconclusive = no clear call, values can overlap the other calls;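 note: 0% = neutral control wells and 100% = positive control wells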
esBAF inh: Bmi1 luciferase reporter increase in mESCs, primary screen, esBAF inhibitor project, mouse ES cells, Bmi1 luciferase knock-in, single point; 24 h; 100% = twice the neutral-well signal; 350,000 compounds, 2% hits; reporter increase, % at 12.5 µM; in the data active = activation above about 40%; inconclusive = no clear call, values can overlap the other calls;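 note: 0% = median of the plate's neutral control wells and 100% = double that signal; a rise in the Bmi1 reporter signal indicates esBAF inhibition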
HSF1 inh: HSF1 inhibitors in luciferase reporter cells, primary screen, cell-based, NIH3T3, luminescence. NIH3T3-HGL HSE-luciferase, MG132-induced, luminescence 8 h; hits give low values. activity change, negative = inhibition, % at 7.5 µM (by protocol). 300,000 compounds, 0.77% hits. AID 2098, 2009;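 active = more than half of replicate wells show activity change below -50%, luminescence cut by over half; inconclusive = some wells, but at most half, below -50%; inactive = no replicate well below -50%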;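 note: luciferase reports HSF-1 transcriptional activity via heat shock element; 0% = median of DMSO wells and -100% = zero luminescence signal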
SMARCA2 act: SMARCA2 (BRM) function activators, primary screen, cell-based, luminescence, high throughput; MG213 cells, MMTV-luciferase reporter, dexamethasone, overnight; activation, % at 9.1 µM; 370,000 compounds, 1% hits; AID 652017, 2013; in the data active = activation above about 7.8%;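 note: 0% = vehicle wells and 100% = reference activator wells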
HSF1 activator: HSF-1 activators, primary screen, NIH3T3-HGL cells, MG132 stress, luminescence, single point. NIH3T3-HGL HSF-1 luciferase reporter, 8 h; 100% = twice DMSO control signal. 300,000 compounds, 1.7% hits. activation, % at 9 µM;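 active = mean replicate activation of at least 50% with a set share of replicates each reaching 50%; inconclusive = only one of those two conditions met; inactive = mean below 50% and too few replicates reaching it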;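 note: 0% = median of the neutral control wells and 100% = twice that signal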
MITF TRPM1 HTS: activators of MITF-driven TRPM1 promoter reporter, primary screen, cell-based, SK-MEL-5, luciferase, single point; activation, % at 12.5 µM; SK-MEL-5 TRPM1-promoter luciferase, 24 h; % of positive control, neutral wells = 0; 300,000 compounds, 0.75% hits;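 active = mean activation of at least 80% with every replicate also reaching 80%; inconclusive = mean reaches 80% but some replicate falls short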;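 note: 0% = neutral control wells and 100% = parthenolide positive control wells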
Starred values were filed as active, the others as inactive; ? = inconclusive; · = no result given. This is a sample that favours compounds with a hit; in the whole collection about 4.3% have one here.

SMILES | Wnt bcat act | esBAF inh | HSF1 inh | SMARCA2 act | HSF1 activator | MITF TRPM1 HTS
CCC(=O)Nc1cc(C(=O)OCC(=O)c2ccc(Cl)cc2Cl)ccc1C | · | 3 | 5 | -2 | 26 | 0
CC(C)OCCCN1C(=O)c2[nH]nc(-c3ccccc3O)c2C1c1cccc(Cl)c1 (stereo not given) | -1 | · | 13 | -3 | -1 | -17
Cc1cccc(NC(=O)c2ccc(COc3ccc4ccccc4c3)o2)n1 | 3 | · | 51 | 4 | 68* | 6
C[C@H]1CN([C@@H](C)CO)S(=O)(=O)c2ccc(C#CCN(C)C)cc2O[C@H]1CN(C)Cc1ccccc1 | · | -8 | · | · | · | ·
O=C(/C=C\Nc1ccc2c(c1)OCO2)c1ccc(Cl)s1 | 1 | 52* | 13 | 2 | 25 | 54
Cc1cccc(CC(C)NC(=O)c2cc(COc3ccc(F)cc3F)on2)n1 (stereo not given) | 8 | 42* | 2 | 0 | -2 | 15
COc1ccc(-c2nc(-c3ccccc3OC)no2)cc1OC | · | 55* | · | 4 | · | ·
O=C(NCc1cccnc1)c1cc2ccccc2oc1=O | -1 | -1 | -4 | -2 | 23 | -8
CCOC(=O)C1=NN(c2ccc(C)cc2)C2(S1)SC(C(C)=O)=C(C)N2c1ccccc1 (stereo not given) | 8 | 0 | 22 | -1 | 62* | ·
Cn1c(/C=N/NC(=O)c2ccccc2)nc2ccccc21 | -1 | 26 | 10 | -1 | 28 | 35
CCCC12CN3CCN(CC(C3)/C1=N\NC(=O)c1ccccc1N)C2 | 37* | · | 20 | 3 | 23 | -4
COC(=O)c1ccc(NC(=O)Nc2ccc(F)cc2)cc1 | · | 60* | 7 | 2 | 1 | 64
CC(=O)c1ccc2c(c1)Cc1cc(C(C)=O)ccc1-2 | 46* | · | -7 | 7 | -11 | 93*
CC(=O)NC(=S)Nc1cccc(S(=O)(=O)NC2=NCCC2)c1 | · | 5 | -76* | -2 | -81 | 6
CC(OC(=O)c1cccs1)C(=O)NCc1ccccc1 (stereo not given) | 53* | -8 | -3 | -3 | 2 | -8
Cc1ccc(S(=O)(=O)NCCSc2nncn2C)cc1 | -2 | -4 | -9 | 2 | -7 | 1
CNC[C@H]1OCCCC[C@H](C)Oc2ccc(NS(=O)(=O)c3c(C)noc3C)cc2C(=O)N([C@H](C)CO)C[C@H]1C | · | -6 | · | · | · | ·
COc1cccc(C(=O)Nc2ccc(N(C)C)cc2)c1OC | -4 | 11 | 35 | -3 | 71* | 79
COC(=O)Cn1c(=NC(=O)c2ccc(OC)c(OC)c2)sc2cc(OC)ccc21 | -7 | · | -1 | 0 | 0 | -10
COc1ccc2[nH]c(=O)c(CN(C3CCCCC3)C(c3nnnn3Cc3ccco3)C(C)C)cc2c1 (stereo not given) | · | · | 96 | · | 119* | -3
O=C(C[C@H]1C[C@H]2c3cc(NC(=O)Cc4ccncc4)ccc3O[C@H]2[C@H](CO)O1)NCc1cccnc1 | · | 3 | · | · | · | ·
CCOC(=O)c1nn(-c2ccc(C)c(C)c2)cc1O | · | 46* | 24 | 7 | 21 | ?
Cc1noc(C)c1S(=O)(=O)Nc1ccc2c(c1)C(=O)N([C@@H](C)CO)C[C@@H](C)[C@@H](CN(C)S(=O)(=O)c1ccc(F)cc1)OCCCC[C@@H](C)O2 | · | -2 | · | · | · | ·
N#Cc1ccccc1OCc1nnc(-c2ccccc2Br)o1 | 29 | 55* | 47 | 2 | 83* | 159*
CO[C@H]1CN(C)C(=O)c2cc(NC(=O)c3ccc4c(c3)OCO4)ccc2OC[C@H](C)NC[C@@H]1C | · | 1 | · | · | · | ·
SMILES | Wnt bcat act | esBAF inh | HSF1 inh | SMARCA2 act | HSF1 activator | MITF TRPM1 HTS
CC(=O)N1[C@H](CO)[C@H](c2ccc(-c3ccccc3)cc2)[C@@H]1CNC(=O)C1CC1 | · | -4 | · | · | · | ·
Cc1c(C(=O)NCc2cccs2)oc2ccccc12 | · | · | 1 | 0 | 3 | 26
C#CCSc1nnc(-c2cccc3ccccc23)o1 | · | -2 | 41 | -1 | 69* | -5
CCOC(=O)N1CCN(c2ccc(C(=O)c3ccccc3)cc2F)CC1 | · | 56* | 25 | 2 | 26 | 18
CCc1ccc(NC2=NCC(c3ccccc3)S2)cc1 (stereo not given) | 4 | · | 35 | 1 | 56* | 43
COc1ccc(CNc2nc3c(c(=O)[nH]c(=O)n3C)n2Cc2ccccc2C)cc1 | 1 | -9 | -69* | 0 | -79 | 15
O=C(NCC(=O)N1CCCC1)c1ccccc1F | -4 | 48* | 11 | 1 | 9 | 38
CCOc1c2ccc(C(=O)N[C@H](C)C3CCCCC3)cc2nn1CCOC | -4 | 2 | -2 | 0 | 1 | 10
CCCS(=O)(=O)c1nc(S(=O)(=O)c2ccc(C)cc2)c(N2CCC(C)CC2)s1 | 2 | 0 | 2 | -1 | 21 | 10
Nc1nc(N)c(N=O)c(OCC2CCCCC2)n1 | 0 | 42* | 2 | 6 | -9 | -13
COc1ccc(N=Nc2ccc(O)c3ncccc23)cc1 | 11 | · | -26 | 5 | -28 | -69
Cc1ccc(S(=O)(=O)Nc2cccc3c2O[C@H](CN(C)C(=O)Nc2ccc(F)cc2)[C@@H](C)CN([C@H](C)CO)C3=O)cc1 | · | 1 | · | · | · | ·
COc1ccc(NC(=O)N2CCCc3ccccc32)cc1OC | -2 | 5 | -2 | 4 | 11 | 6
CCC(=O)N1C[C@@H](C)[C@@H](OC)CN(C)C(=O)c2cc(NC(=O)C3CCOCC3)ccc2OC[C@@H]1C | · | 2 | · | · | · | ·
CS(=O)(=O)N1CCN(c2nc3ccc(Cl)cc3s2)CC1 | 16 | · | 10 | -3 | 33 | ·
CCCNC(=O)C[C@H]1C[C@@H]2c3cc(N(C)C)ccc3O[C@@H]2[C@@H](CO)O1 | · | 4 | · | · | · | ·
CCOc1cc(CNc2ccc(N3CCOCC3)cc2)cc(Br)c1OCC | · | · | -26 | 7 | -26 | -10
CN(C)C(=O)C[C@H]1CC[C@@H]2[C@H](COC[C@H](O)CN2S(=O)(=O)c2ccccc2)O1 | · | 0 | · | · | · | ·
Cc1ccc2c(c1)COc1c3ccc(C(=O)N[C@@H](C)CO)cc3nn1-2 | 18 | 62* | 20 | 4 | 23 | 77
Cc1c(C(=O)Nc2ccccn2)oc2ccccc12 | ? | -5 | 23 | 4 | 41 | 23
CC(C)(C)/C(O)=C/c1nc2ccccc2[nH]c1=O | -3 | · | -2 | -2 | 33 | 2

Bioassay records: PubChem, several laboratories
